Source: PubChem BioAssay AID1159580 (chemical genetic matrix, 2015)
Hit rate of the full screen: of about 5,500 compounds, about 2,000 (36%) were called active. Another 18% or so got no clear call; they are omitted. Cut-off read from the data, not from the text of the source: active = normalized growth mostly below about 0.91 (no sharp cut-off); inconclusive = no clear call, values can overlap the other calls; inactive = mostly above about 0.92. The list shows a part of the results.

Experiment: chemical genetic growth profiling, strain panel (AID 1159580);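 note: tested at 20 µM; growth read once vehicle control cultures reached saturation at 30 °C; 1 = growth at the plate median or of vehicle wells; lower values mean less growth of the strain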
Settings: S. cerevisiae deletion strains, growth OD
[1] = locus YAL040C, strain CLN3, active compounds read low
[2] = locus YCL061C, strain MRC1 (second series), active compounds read low
[3] = locus YDR150W, strain NUM1, active compounds read low
[4] = locus YDR363W, strain ESC2, active compounds read low
[5] = locus YER002W, strain NOP16, active compounds read low
[6] = locus YJR075W, strain HOC1, active compounds read low
[7] = locus YMR263W, strain SAP30, active compounds read low
[8] = locus YMR307W, strain GAS1, active compounds read low
[9] = locus YNL175C, strain NOP13, active compounds read low
[10] = locus YNL197C, strain WHI3, active compounds read low
[11] = locus YNL224C, strain SQS1, active compounds read low
[12] = locus YOR083W, strain WHI5 (second series), active compounds read low
[13] = locus YGR078C, strain PAC10, active compounds read low
[14] = locus YNL153C, strain GIM3, active compounds read low
[15] = locus YPL241C, strain CIN2, active compounds read low

Measured: normalized growth

CC[C@@H]1C=C/C=C/C[C@H](C)[C@@H](O)[C@](C)(O)C(=O)[C@H](C)[C@@H](O)[C@H](C)C(=O)[C@H](C)[C@@H](O)[C@H](C)/C=C/C(=O)O[C@H]2[C@@H](C)[C@@H](CC1)O[C@@]1(CC[C@@H](C)[C@@H](CC(C)O)O1)[C@@H]2C (stereo not given in full)
active: [8] 0.911
inactive: [1] 0.989 | [2] 1.01 | [3] 1 | [4] 0.961 | [5] 0.945 | [6] 0.973 | [7] 1.02 | locus YNL128W, strain TEP1, active compounds read low 0.96 | [9] 0.969 | [10] 0.99 | [11] 0.993 | [12] 0.971 | locus YPL055C, strain LGE1, active compounds read low 0.936

CC[C@@H]1C=C/C=C/C[C@H](C)[C@@H](O)[C@](C)(O)C(=O)[C@H](C)[C@@H](O)[C@H](C)C(=O)[C@H](C)[C@@H](O)[C@H](C)/C=C/C(=O)O[C@H]2[C@@H](C)[C@@H](CC1)O[C@@]1(CC[C@@H](C)[C@@H](C[C@H](C)O)O1)[C@@H]2C
active: locus YLR262C, strain YPT6 (second series), active compounds read low 0.852 | locus YMR205C, strain PFK2, active compounds read low 0.815 | locus YPL106C, strain sse1, active compounds read low 0.807
inactive: locus YAL021C, strain ccr4, active compounds read low 0.977 | locus YAL026C, strain drs2, active compounds read low 1.01 | locus YAL030W, strain snc1, active compounds read low 1 | locus YBL061C, strain skt5, active compounds read low 1 | locus YBR009C, strain hhf1, active compounds read low 0.985 | locus YBR023C, strain chs3, active compounds read low 1 | locus YBR171W, strain sec66, active compounds read low 1.01 | locus YBR231C, strain swc5, active compounds read low 1 | locus YBR279W, strain paf1, active compounds read low 0.982 | locus YCL011C, strain gbp2, active compounds read low 1.02 | locus YCL016C, strain dcc1, active compounds read low 1.02 | locus YCL061C, strain MRC1, active compounds read low 1.01 | locus YCL069W, strain vba3, active compounds read low 1.01 | locus YCR088W, strain abp1, active compounds read low 1.02 | locus YDL005C, strain med2, active compounds read low 1 | locus YDL040C, strain nat1, active compounds read low 1.01 | locus YDR001C, strain nth1, active compounds read low 1.01 | locus YDR069C, strain doa4, active compounds read low 0.997 | locus YDR137W, strain rgp1, active compounds read low 0.899 | locus YDR159W, strain sac3, active compounds read low 0.953 | locus YDR195W, strain ref2 0.999 | locus YDR297W, strain sur2, active compounds read low 1.01 | locus YDR334W, strain swr1, active compounds read low 1.02 | locus YDR335W, strain msn5, active compounds read low 1.01 | locus YDR392W, strain spt3, active compounds read low 0.958 | locus YEL003W, strain gim4, active compounds read low 1.01 | locus YEL037C, strain rad23, active compounds read low 1.02 | locus YEL061C, strain CIN8 (second series), active compounds read low 1.01 | locus YER015W, strain faa2, active compounds read low 0.997 | locus YER016W, strain bim1, active compounds read low 1.01 | locus YER111C, strain swi4, active compounds read low 1.01 | locus YER155C, strain BEM2 (second series), active compounds read low 1.03 | locus YFR010W, strain ubp6, active compounds read low 1 | locus YGL167C, strain pmr1, active compounds read low 1.01 | locus YGL173C, strain kem1, active compounds read low 0.996 | locus YGL227W, strain vid30, active compounds read low 1.01 | locus YGL240W, strain doc1, active compounds read low 1.01 | locus YGL253W, strain hxk2, active compounds read low 0.927 | locus YHR013C, strain ard1, active compounds read low 0.967 | locus YHR027C, strain rpn1, active compounds read low 1 | locus YHR142W, strain chs7, active compounds read low 1.03 | locus YJL092W, strain hpr5, active compounds read low 1.01 | locus YJL095W, strain BCK1 (second series), active compounds read low 1.02 | locus YJL115W, strain asf1, active compounds read low 1.01 | locus YJL129C, strain trk1, active compounds read low 0.967 | locus YJL154C, strain vps35, active compounds read low 1.01 | locus YJL164C, strain tpk1, active compounds read low 0.987 | locus YJL166W, strain qcr8, active compounds read low 1.01 | locus YJL187C, strain SWE1, active compounds read low 1.01 | locus YKL160W, strain elf1, active compounds read low 0.997 | locus YKR026C, strain gcn3, active compounds read low 0.99 | locus YKR091W, strain srl3, active compounds read low 1.01 | locus YLL001W, strain dnm1, active compounds read low 0.984 | locus YLL026W, active compounds read low 1.01 | locus YLL041C, strain sdh2, active compounds read low 1.01 | locus YLR027C, strain aat2, active compounds read low 0.995 | locus YLR221C, strain rsa3, active compounds read low 1.02 | locus YLR258W, strain gsy2, active compounds read low 0.997 | locus YLR320W, strain mms22, active compounds read low 0.984 | locus YLR342W, strain FKS1, active compounds read low 1 | locus YLR357W, strain rsc2, active compounds read low 1.03 | locus YLR370C, strain arc18, active compounds read low 0.994 | locus YLR384C, strain iki3, active compounds read low 0.999 | locus YML120C, strain ndi1, active compounds read low 0.995 | locus YMR058W, strain fet3, active compounds read low 1.02 | locus YMR125W, strain sto1, active compounds read low 1.04 | locus YMR129W, active compounds read low 0.999 | locus YMR231W, strain pep5, active compounds read low 1 | locus YNL071W, strain lat1, active compounds read low 1.01 | locus YNL209W, strain ssb2, active compounds read low 0.997 | locus YNL248C, strain rpa49, active compounds read low 1.01 | locus YNL322C, strain KRE1 (second series), active compounds read low 1.02 | locus YNR049C, strain mso1, active compounds read low 1.02 | locus YOR001W, strain rrp6, active compounds read low 0.999 | locus YOR070C, strain gyp1, active compounds read low 1 | locus YOR080W, strain dia2, active compounds read low 1.01 | locus YOR083W, strain WHI5, active compounds read low 1 | locus YOR106W, strain vam3, active compounds read low 0.99 | locus YOR265W, strain rbl2, active compounds read low 1 | locus YOR270C, strain vph1, active compounds read low 0.914 | locus YOR290C, strain snf2, active compounds read low 0.966 | locus YPL051W, strain arl3, active compounds read low 1.01 | locus YPL078C, strain atp4, active compounds read low 1.02 | locus YPL240C, strain hsp82, active compounds read low 0.989

C[N+](C)(C)CCC(=O)c1cccc2ccccc12
active: [1] 0.095 | [6] 0.813 | [8] 0.775 | [14] 0.104 | [9] 0.0891 | [11] 0.0743 | [12] 0.231
inactive: [2] 0.951 | [3] 0.972 | [4] 0.962 | [13] 0.989 | [7] 0.99 | [10] 0.93 | [15] 1

COc1cccc(C2CCN(C(=O)c3cccc4ccccc34)CC2)c1
inactive: locus YAR019C, strain CDC15, active compounds read low 0.996 | locus YBL105C, strain PKC1, active compounds read low 0.988 | locus YBR135W, strain CKS1, active compounds read low 0.982 | locus YBR136W, strain MEC1, active compounds read low 0.981 | locus YBR160W, strain CDC28, active compounds read low 0.991 | locus YDL017W, strain CDC7, active compounds read low 0.99 | locus YDL028C, strain MPS1, active compounds read low 0.993 | locus YDL101C, strain DUN1, active compounds read low 0.982 | locus YDL108W, strain KIN28, active compounds read low 0.987 | locus YDL132W, strain cdc53, active compounds read low 0.993 | locus YDL214C, strain PRR2, active compounds read low 0.866 | locus YDR052C, strain DBF4, active compounds read low 0.99 | locus YDR054C, strain cdc34, active compounds read low 0.988 | locus YDR226W, strain ADK1, active compounds read low 0.988 | locus YDR477W, strain SNF1, active compounds read low 0.923 | locus YER123W, strain YCK3, active compounds read low 0.828 | locus YER133W, strain GLC7, active compounds read low 0.899 | locus YFL009W, strain cdc4, active compounds read low 0.992 | locus YFL029C, strain CAK1, active compounds read low 0.99 | locus YFR003C, strain YPI1, active compounds read low 0.987 | locus YFR019W, strain FAB1, active compounds read low 0.89 | locus YFR028C, strain CDC14, active compounds read low 0.99 | locus YGR040W, strain KSS1, active compounds read low 0.904 | locus YGR052W, strain FMP48, active compounds read low 0.958 | locus YGR092W, strain DBF2, active compounds read low 0.903 | locus YHR030C, strain SLT2, active compounds read low 1 | locus YHR079C, strain IRE1, active compounds read low 0.967 | locus YHR082C, strain KSP1, active compounds read low 0.946 | locus YHR205W, strain SCH9, active compounds read low 0.907 | locus YIL147C, strain SLN1, active compounds read low 0.987 | locus YJL095W, strain BCK1, active compounds read low 0.973 | locus YJL128C, strain PBS2, active compounds read low 0.935 | locus YJL157C, strain FAR1, active compounds read low 0.886 | locus YJR016C, strain ILV3, active compounds read low 0.99 | locus YJR066W, strain TOR1 (second series), active compounds read low 0.882 | locus YJR066W, strain TOR1, active compounds read low 0.948 | locus YKL048C, strain ELM1, active compounds read low 0.919 | locus YKL067W, strain YNK1, active compounds read low 0.907 | locus YKL101W, strain HSL1, active compounds read low 0.882 | locus YKL193C, strain SDS22, active compounds read low 0.991 | locus YKL203C, strain TOR2, active compounds read low 0.978 | locus YLR113W, strain HOG1, active compounds read low 0.91 | locus YLR133W, strain CKI1, active compounds read low 0.94 | locus YLR403W, strain SFP1, active compounds read low 0.922 | locus YML070W, strain DAK1, active compounds read low 0.859 | locus YMR001C, strain CDC5, active compounds read low 0.987 | locus YMR205C, strain PFK2 (second series), active compounds read low 0.914 | locus YMR277W, strain FCP1, active compounds read low 0.995 | locus YNL006W, strain LST8, active compounds read low 0.987 | locus YNL020C, strain ARK1, active compounds read low 0.9 | locus YNL161W, strain CBK1, active compounds read low 0.992 | locus YNL183C, strain NPR1, active compounds read low 0.963 | locus YNL207W, strain RIO2, active compounds read low 0.997 | locus YNL222W, strain SSU72, active compounds read low 0.994 | locus YNL307C, strain MCK1 (second series), active compounds read low 0.903 | locus YOL078W, strain AVO1, active compounds read low 0.997 | locus YOL136C, strain PFK27, active compounds read low 0.898 | locus YOR061W, strain CKA2, active compounds read low 0.877 | locus YOR119C, strain RIO1, active compounds read low 0.954 | locus YOR231W, strain MKK1, active compounds read low 0.935 | locus YOR329C, strain SCD5, active compounds read low 0.991 | locus YPL031C, strain PHO85, active compounds read low 0.913 | locus YPL153C, strain RAD53, active compounds read low 0.899 | locus YPL204W, strain HRR25, active compounds read low 0.923 | locus YPL209C, strain IPL1, active compounds read low 0.992 | locus YPL256C, strain CLN2, active compounds read low 0.942 | locus YPR025C, strain CCL1, active compounds read low 0.995 | locus YPR106W, strain ISR1, active compounds read low 0.979 | locus YPR111W, strain DBF20, active compounds read low 0.975 | strain NNK1, active compounds read low 0.976 | strain TSCII, active compounds read low 0.993

COC(=O)C1C(O)CCC2CN3CCc4c([nH]c5ccccc45)C3CC21 (stereo not given)
inactive: [1] 0.997 | [2] 1.01 | [4] 1 | [5] 1.01 | [13] 1.01 | locus YGR229C, strain SMI1, active compounds read low 1.04 | [8] 1.01 | [14] 0.981 | [9] 1.02 | [10] 0.995 | [11] 1 | locus YNL322C, strain KRE1, active compounds read low 1.03 | [12] 1 | [15] 1.01
